20 molecules from PubChem BioAssay (EPA / NIEHS) can be followed below.

Each structure is given as a SMILES string. Inconclusive results are not listed. Active and inactive are the calls of the source. Rule for the calls: active = hit-call score of the fitted dose curve at least 0.9, where 1 is the maximum; inconclusive = response in the unintended direction; inactive = score below 0.9.

Assay [1] can be described thus: Tanguay_ZF_120hpf_AXIS_legacy: (Legacy) Oregon State University Tanguay Lab 120 Hour Post-fertilization zebrafish Assay for Body Axis Malformation (AID 2283635).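 For AC50: potency for an increased fraction of larvae scored with body axis malformation.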 Summed up: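 Chorion is removed with pronase at 4 hpf, then single 6 hpf embryos are dosed (final DMSO 0.64%) and held statically at 28C in sealed, foil-covered plates. At 120 hpf body axis malformation is recorded as present or absent.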

Assay [2] can be described thus: Tanguay_ZF_120hpf_EYE_legacy: (Legacy) Oregon State University Tanguay Lab 120 Hour Post-fertilization zebrafish Assay for Eye Malformation (AID 2283636). Summed up:
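Binary brightfield scoring of eye defects at 120 hpf after static exposure from 6 hpf of single pronase-dechorionated wild-type embryos (28C, 0.64% DMSO). Non-mortality endpoints omitted where embryos died; fit vs DMSO.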

The nature of assay [3]: Tanguay_ZF_120hpf_SNOU_legacy: (Legacy) Oregon State University Tanguay Lab 120 Hour Post-fertilization zebrafish Assay for Snout Malformation (AID 2283637). Summed up: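 Binary snout-malformation call at 120 hpf in wild-type 5D embryos, chorion removed by pronase, under static exposure from 6 hpf at 28C (0.64% DMSO). Embryos dying by 24 or 120 hpf excluded.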
Assay [4] is described as follows: Tanguay_ZF_120hpf_JAW_legacy: (Legacy) Oregon State University Tanguay Lab 120 Hour Post-fertilization zebrafish Assay for Jaw Malformation (AID 2283638).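 For AC50: active means more embryos with jaw malformation than DMSO controls.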 Summed up: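 Steps: dechorionate 4 hpf embryos (pronase); plate 1/well at 6 hpf; add test chemical, 0.64% DMSO final; seal, cover, hold at 28C statically to 120 hpf; score jaw defect presence/absence microscopically. Dead embryos not scored.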

The nature of assay [5]: Tanguay_ZF_120hpf_OTIC_legacy: (Legacy) Oregon State University Tanguay Lab 120 Hour Post-fertilization zebrafish Assay for Otic Vesicle Malformation (AID 2283639). Summed up: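 Wild-type zebrafish larvae, whole-embryo exposure from early stage to 120 hpf at 28C. Binary brightfield scoring of otic vesicle morphology, fitted in the positive direction against the DMSO baseline.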

Assay [6] in a line: Tanguay_ZF_120hpf_PE_legacy: (Legacy) Oregon State University Tanguay Lab 120 Hour Post-fertilization zebrafish Assay for Pericardial Edema (AID 2283640).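 For AC50: potency for increased incidence of pericardial edema versus DMSO baseline.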 Summed up:
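Embryos from wild-type 5D adults were staged, then dosed in 0.64% DMSO. They were kept sealed in the dark at 28C until 120 hpf. Pericardial edema was then recorded as present or absent.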

Assay [7] can be described thus: Tanguay_ZF_120hpf_BRAI_legacy: (Legacy) Oregon State University Tanguay Lab 120 Hour Post-fertilization zebrafish Assay for Brain Malformation (AID 2283641). Summed up: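 Wild-type 5D larvae, static waterborne exposure to 120 hpf, 28C, 0.64% v/v DMSO. Brightfield scoring of brain defects, binary; dead embryos excluded. Positive ctrl 5uM trimethyltin chloride.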
The nature of assay [8]: Tanguay_ZF_120hpf_SOMI_legacy: (Legacy) Oregon State University Tanguay Lab 120 Hour Post-fertilization zebrafish Assay for Somite Malformation (AID 2283647). Summed up:
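Read-out: presence or absence of somite malformation in 120 hpf larvae, gain-of-signal relative to DMSO baseline. Embryos lacked chorion (pronase, 4 hpf) and were exposed statically from 6 hpf at 28C; dead larvae not scored.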

Assay [9] in a line: Tanguay_ZF_120hpf_PFIN_legacy: (Legacy) Oregon State University Tanguay Lab 120 Hour Post-fertilization zebrafish Assay for Pectoral Fin Malformation (AID 2283648).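 Note: each larva judged yes or no for fin defect by brightfield with dead larvae skipped.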 Summed up: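 Pectoral fin malformation was recorded as a binary endpoint at 120 hpf in wild-type Tropical 5D larvae, which had been dechorionated and exposed statically from 6 hpf at 28C in 0.64% DMSO. Dead embryos were excluded.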

Assay [10] in a line: Tanguay_ZF_120hpf_CFIN_legacy: (Legacy) Oregon State University Tanguay Lab 120 Hour Post-fertilization zebrafish Assay for Caudal Fin Malformation (AID 2283649). Summed up: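 Binary presence or absence of caudal fin malformation at 120 hpf, read by brightfield microscopy, with DMSO as baseline. Larvae came from 5D wild-type embryos exposed statically from 6 hpf at 28C after pronase dechorionation.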

A word on the AC50: it is the midpoint of the concentration-response curve, whichever way the signal moves.

For the molecule `O=C1OC(=O)C2C3C=CC(C3)C12` (centres undefined), the result in [1], in assay [2], in [3], in [4], in assay [5] and in [6] was inactive. Besides, the result in assay [7], in assay [8], in assay [9] and in assay [10] was inactive.

In the case of `CCCCC(CC)COC(=O)c1ccc(C(=O)OCC(CC)CCCC)cc1` (centres undefined), the result in assay [1], in assay [2], in assay [3], in assay [4], in assay [5] and in assay [6] was inactive. The molecule was classed as inactive in assay [7], in assay [8], in assay [9] and in assay [10].

As for `CCCC(=O)OCC`, the outcome in assay [1], in assay [2], in assay [3], in [4], in [5] and in assay [6] was inactive. Moreover, the result in [7], in assay [8], in [9] and in assay [10] was inactive.

Turning to `Fc1ccccc1[C@@H](F)COC1CCC(Nc2ncnc3[nH]ncc23)CC1` (some centres undefined), the call in assay [1], in assay [2], in assay [3], in assay [5], in assay [7] and in [8] was inactive. Also, the molecule was called inactive in [9] and in assay [10]. Further, the AC50 was 38 µM (active) in [4] and 34.9 µM (active) in [6].

Take `O=P(OC(CCl)CCl)(OC(CCl)CCl)OC(CCl)CCl`: the AC50 in assay [1] is 35.3 µM (active); in assay [2] it was 36.7 µM (active); in assay [3] it was 25.9 µM (active); in assay [4], 36.3 µM (active); in [5] it was 34.7 µM (active); in [6] it was 28.2 µM (active). The AC50 in [7] was 31.7 µM (active); in assay [8] it was 9.13 µM (active); in assay [9] it was 40.3 µM (active); in assay [10], 30 µM (active).

`O=c1n(CC2CO2)c(=O)n(CC2CO2)c(=O)n1CC1CO1` (centres undefined): the molecule was called inactive in [1], in assay [2], in assay [3], in [4], in [5] and in assay [6]. Also, the result in assay [7], in assay [8], in [9] and in assay [10] was inactive.

Take `CC(C)(O)c1coc(S(=O)(=O)NC(=O)Nc2c3c(cc4c2CCC4)CCC3)c1`: the result in [1], in [2], in assay [3], in [4], in [5] and in [6] was inactive. Besides, the molecule was called inactive in [7], in assay [8], in assay [9] and in [10].

Take `Oc1ccc2c(c1)-c1ccccc1C2`: the AC50 in assay [1] was 35.5 µM (active); in assay [2], 48 µM (active); in [3], 39.3 µM (active); in assay [4], 37.7 µM (active); in assay [6], 34.5 µM (active); in [8], 49.1 µM (active). Moreover, the half-maximal activity concentration (AC50) in [9] was 36 µM (active); in [10] it was 35.1 µM (active). Also, the call in [5] and in assay [7] was inactive.

In the case of `CCOc1cccc(-n2cc(C(=O)N3CCN(c4cc(C(=O)O)c5ccccc5c4)CC3)nc2-c2ccc(C)cc2)c1`, the molecule was classed as inactive in assay [1], in assay [2], in assay [3], in [4], in assay [5] and in assay [6]. The molecule was called inactive in [7], in assay [8], in assay [9] and in assay [10].

For the molecule `C1=CCCC=CCCC=CCC1`, the result in assay [1], in assay [2], in [3], in [4], in assay [5] and in assay [6] was inactive. The call in assay [7], in assay [8], in assay [9] and in assay [10] was inactive.

`Cc1ccc(C)c(O)c1`: the outcome in [1], in [2], in [3], in assay [4], in assay [5] and in assay [6] was inactive. The molecule was classed as inactive in [7], in [8], in assay [9] and in [10].

Turning to `CCn1nc(Cc2ccccc2)cc1C1CCN(C[C@H]2C[C@H](N(C)[C@@H](C(=O)O)C(C)C)C[C@@H]2c2cccc(F)c2)CC1`, the molecule was classed as inactive in [1], in assay [2], in [3], in [4], in [5] and in assay [6]. The call in [7], in [8], in [9] and in assay [10] was inactive.

On to `CCOC(=O)CC(CC(=O)OCC)(OC(C)=O)C(=O)OCC`, for which the molecule was classed as inactive in [1], in [2], in [3], in [4], in assay [5] and in [6]. Also, the result in assay [7], in assay [8], in assay [9] and in assay [10] was inactive.

Regarding `Nc1ccc(Nc2ccccc2)cc1`, the concentration at half-maximal activity (AC50) in [1] is 43.8 µM (active); in assay [2], 45.8 µM (active); in [3] it was 34.9 µM (active); in assay [4], 27.2 µM (active); in assay [6] it was 40 µM (active); in assay [7], 45.1 µM (active). The concentration at half-maximal activity (AC50) in assay [8] was 40.1 µM (active); in [9], 41.2 µM (active); in assay [10] it was 47 µM (active). The result in assay [5] was inactive.

Turning to `CCCCCCCCCCCCc1ccccc1`, the outcome in assay [1], in assay [2], in [3], in assay [4], in assay [5] and in assay [6] was inactive. The molecule was classed as inactive in assay [7], in assay [8], in assay [9] and in assay [10].

Take `CC(C)CCO`: the molecule was classed as inactive in assay [1], in assay [2], in assay [3], in assay [4], in [5] and in assay [6]. Also, the result in [7], in [8], in assay [9] and in assay [10] was inactive.

Regarding `C[C@](N)(Cc1ccc(O)c(O)c1)C(=O)O`, the result in assay [1], in assay [2], in assay [3], in [4], in [5] and in [6] was inactive. Also, the molecule was classed as inactive in assay [7], in [8], in assay [9] and in assay [10].

`CC/C(=C\C(=N/O)C(N)=O)C(C)[N+](=O)[O-]` (centres undefined): the molecule was classed as inactive in assay [1], in [2], in assay [3], in [4], in assay [5] and in assay [6]. Besides, the outcome in assay [7], in [8], in assay [9] and in [10] was inactive.

In the case of `COCCOc1cc2cc(C(=O)NC3CCN(C(C)C)CC3)n(CC(=O)Nc3ccc(Cl)cn3)c2cn1`, the result in assay [1], in assay [2], in assay [3], in assay [4], in assay [5] and in assay [6] was inactive. Further, the outcome in [7], in assay [8], in assay [9] and in assay [10] was inactive.

Regarding `CNS(=O)(=O)c1cc(C(=O)N2CCC(CCN3C4CCC3CC(n3c(C)nc5ccccc53)C4)(c3cccc(F)c3)CC2)c(Cl)cc1F` (centres undefined), the molecule was called inactive in assay [1], in assay [2], in assay [3], in assay [4], in assay [5] and in [6]. In addition, the molecule was classed as inactive in [7], in assay [8] and in [9].
